Experimental data reported in PubChem BioAssay AID1490 (National Center for Advancing Translational Sciences (NCATS), 2009).
About 11,000 (3.5%) of roughly 310,000 compounds were called active. Another 4% or so got no clear call; they are omitted. The sample as a whole holds a higher share of actives than the screen did. A number with no mark means an inactive call. Calls come from the whole dose curve; as a rule, active = well fitted inhibition curve with a large enough effect; inconclusive = small, poorly fitted or top-dose-only effect, or another doubt; inactive = no such curve, though single readings can be large or run the other way.
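Note: the enzyme is Sfp with the accession as filed and its product quenches rhodamine fluorescence.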
Potency is the fitted concentration of half-maximal effect.
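Throughout, for largest response in the series, negative = inhibition: 0% = enzyme reaction without inhibitor and -100% = no enzyme wells.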

Each compound was assayed against 4'-phosphopantetheinyl transferase ffp (Bacillus subtilis) (UniProt Q9F4F7) (assay: qHTS Assay for Inhibitors of Bacillus subtilis Sfp phosphopantetheinyl transferase (PPTase)). Details: Biochemical Sfp PPTase activity.
Excerpt: Assay Submitter: Michael Burkart, University of California, San Diego
Screening Center PI: Austin, C.P.
Screening Center: NIH Chemical Genomics Center [NCGC]
The covalent attachment of a phosphopantetheinyl (4'-PP) arm to a variety of synthases and other proteins is a key posttranslational protein modification. The 4'-PP is installed on the proteins post-translationally from coenzyme A (CoA) on a conserved serine residue by action of phosphopantetheinyl transferase (PPTase) enzymes. Phosphopantetheinylation is essential for synthase activity, and removal of the PPTase gene precludes natural product synthesis in microorganisms, or in the case of fatty acid biosynthesis, renders the organism unviable. PPTase enzymes belong to a distinct structural superfamily. Within bacteria, these enzymes are grouped into two classes based upon primary structure, the AcpS-Type and Sfp-Type PPTases.
Sfp-type PPTases, corresponding to an activator of surfactin production in Bacillus subtilis, are responsible for modifying type I polyketide and nonribosomal peptide synthases of prokaryotes. Sfp-type PPTases are responsible for the activation of a variety of pathogen-associated virulence factors. Among these compounds are toxins such as mycolactone from Mycobacterium ulcerans, siderophores such as vibriobactin from Vibrio cholerae or mycobactin from Mycobacterium tuberculosis, as well as the mycolic acids which form the waxy cell wall of Mycobacteria. The biosyntheses of these natural products are considered attractive targets for drug design.
In search of small molecule Sfp-PPTase inhibitors, a fluorescence quenching assay was developed for detection of Bacillus subtilis Sfp-PPTase enzymatic activity in a miniaturized high-throughput format. The consensus ybbr acceptor peptide […] was N-terminally labeled with Black Hole Quencher-2 (BHQ-2) and used in combination with rhodamine-labeled coenzyme A as a co-substrate.
Inhibition of Sfp-PPTase was detected by recording the fluorescence intensity change over a 30-minute reaction period at a 525 nm excitation and 598 nm emission. Reagents were supplied by Michael Burkart and Timothy Foley, University of California at San Diego.
This BioAssay deposition is for validation of the developed Sfp-PPtase assay.
Assay Buffer: 50 mM Hepes-Na pH 7.6, 10 mM MgCl2, 0.01% Nonidet P-40, and 0.01% BSA.
3 uL of Sfp-PPTase enzyme (final concentration 15 nM) and 1 uL of substrate mixture (final concentration for rhodamine-CoA and BHQ-2-YbbR 5 uM and 12.5 uM, respectively) dispensed in columns 1, 2, 5 - 48. Columns 1 and 2 used to generate neutral control (uninhibited reaction)
Three uL of reagents, consisting of buffer (in columns 3 and 4 as negative control) and Sfp-PPTase (in columns 1, 2, 5 - 48) were dispensed into 1,536-well Greiner black solid bottom plate. Compounds (23 nL) were transferred via Kalypsys pintool equipped with 1,536-pin array. The plate was incubated for 15 min at room temperature, followed by the addition of 1 uL substrate to start the reaction. The plate was then centrifuged at 1000 rpm for 15 seconds, and the fluorescence intensity recorded on a ViewLux High-throughput CCD imager (Perkin-Elmer) using standard BODIPY optics (525 nm excitation and 598 nm emission). The plate was then incubated for 30 minutes, and a second read on the ViewLux was performed. The fluorescence intensity difference over the 30-minute period was used to calculate the respective reaction rate for each well.
For `Cc1nonc1C1CCCN1C(=O)c1cc(COc2cccc(C(F)(F)F)c2)on1` (configuration not stated), the largest response in the series, negative = inhibition was 14.2%. `CCC(C)C(NC(=O)C1CCC(=O)N1C(=O)OCc1ccccc1)C(=O)NC(C(=O)N1CCCC1C(N)=O)C(C)CC` (configuration not stated) showed a largest response in the series, negative = inhibition of 18.8%. `O=C(N/N=C/c1ccccn1)c1cccc(NC(=O)c2ccc(Cl)cc2)c1` gave a largest response in the series, negative = inhibition of 10.1%. With `N#CC1=C(N)Oc2n[nH]c(CSc3ccccc3)c2C12C(=O)Nc1ccccc12` (configuration not stated) the largest response in the series, negative = inhibition was 17.6%. `O=C(NCc1ccc(Cl)cc1)C1CCN(S(=O)(=O)c2cccs2)CC1` showed a largest response in the series, negative = inhibition of 2.39%. In the case of `COc1ccc(/C=C(/NC(=O)c2ccccc2)C(=O)Nc2cccc(C(=O)O)c2)cc1`, the largest response in the series, negative = inhibition is reported as 2.19%. `Cc1n[nH]c(C)c1S(=O)(=O)N1CCCC(C(=O)Nc2ccc(Br)cc2)C1` (configuration not stated) gave a largest response in the series, negative = inhibition of 15.6%. For `CCN1/C(=C/c2ccc3ccc(C)cc3[n+]2CC)Sc2ccccc21`, the largest response in the series, negative = inhibition was -8.02%. `NNC(=O)c1oc2nc(-c3ccccc3)cc(-c3ccco3)c2c1N` showed a largest response in the series, negative = inhibition of -13.3%. Compound `CC1CN(C(=S)Nc2ccccc2F)CC(C)O1` (configuration not stated) has a largest response in the series, negative = inhibition of -11.5%. With `N#Cc1cccc(NC(=O)CN2CCCCCC2)c1` the largest response in the series, negative = inhibition was 7.01%. For `Oc1ccc(-c2onc3ccc(Cl)cc23)cc1`, the Potency was 22.4 µM (active). For `CC(C)(C)c1ccc(C(CC(=O)O)NS(=O)(=O)Cc2ccccc2)cc1` (configuration not stated), the largest response in the series, negative = inhibition was -0.492%. With `Cc1nnc(N/N=C/c2cccs2)[nH]c1=O` the Potency was 89.1 µM (active). `O=C(Cn1nc(C(=O)O)c2ccccc2c1=O)Nc1ccc(F)cc1` gave a largest response in the series, negative = inhibition of 1.99%. With `Cc1ccc(C)c2[nH]c(=O)c(CCNC(=O)c3cccs3)cc12` the largest response in the series, negative = inhibition was 6.07%. `COC(=O)c1c(-c2ccc(C)cc2)csc1N` was tested, and the Potency was 44.7 µM (active). `CCOc1cc(-c2cc(-c3ccc(NC(C)=O)cc3)nc(N)c2C#N)ccc1O` gave a largest response in the series, negative = inhibition of 10.7%. `O=C(CN1C(=O)COc2ccc(Cl)cc21)N1CCOCC1` gave a largest response in the series, negative = inhibition of 9.91%. For `CC(=O)Nc1ccc(S(=O)(=O)Nc2cc(C)cn(Cc3ccc(C)cc3)c2=O)cc1`, the largest response in the series, negative = inhibition was 1.38%. For `Cn1c(=O)n(C)c2cc(S(=O)(=O)Nc3ccc(F)cc3)ccc21`, the largest response in the series, negative = inhibition was 7.57%. With `O=C(c1ccc(Cn2cc([N+](=O)[O-])cn2)o1)N1CCCC1` the largest response in the series, negative = inhibition was 5.1%. `COc1ccccc1N1CCN(S(=O)(=O)CCNC(=O)c2ccc(OC(C)C)cc2)CC1` showed a largest response in the series, negative = inhibition of 3.56%. `O=S(=O)(c1ccc(Cl)cc1)c1nc(-c2ccco2)oc1N1CCCCC1` was tested, and the largest response in the series, negative = inhibition was -3.63%. With `Cc1nc2ccc(NC(=S)N3CCC(C)CC3)cc2nc1C` the largest response in the series, negative = inhibition was 15.4%. Work on `CCOC(=O)[C@]1(C(/C=C/c2ccco2)NC(=O)OC)CCCC1=O` (some centres not stated) yielded a largest response in the series, negative = inhibition of -6.29%. Work on `CC(CN1CCOCC1)OC(=O)c1ccc(C(C)(C)C)cc1` (configuration not stated) yielded a largest response in the series, negative = inhibition of -0.906%. `O=C(/C=C/c1ccc(Cl)cc1Cl)c1cccnc1` was tested, and the Potency was 31.6 µM (active). For `O=c1nc2s/c(=C\c3ccco3)c(=O)n2nc1Cc1ccccc1`, the Potency was 28.2 µM (active). `CC(=O)Nc1ccc(N2CCOCC2)c(C(=O)Nc2cccc(C)c2)c1` showed a largest response in the series, negative = inhibition of 6.24%. In the case of `Cc1cc(Cl)ccc1OCCCC(=O)Nc1cccc(-n2cnnn2)c1`, the largest response in the series, negative = inhibition is reported as 1.31%. `Cc1ccc(S(=O)(=O)NNC(=O)/C=C/c2cccc(F)c2)cc1` showed a largest response in the series, negative = inhibition of 9.18%. For `CCn1c(SCC(=O)Nc2ccc3c(c2)OCCO3)nnc1C(C)C`, the largest response in the series, negative = inhibition was 18.9%. `CCN(CC)S(=O)(=O)c1cc([N+](=O)[O-])ccc1N=Nc1c(O)n(C)c2ccccc12` showed a largest response in the series, negative = inhibition of 22.9%. Work on `COc1ccc(C2(O)C(=O)Nc3ccccc32)cc1` (configuration not stated) yielded a largest response in the series, negative = inhibition of 5.11%. For `CCOc1ccc(NC(=S)NC(=O)/C=C/c2ccc(OC)cc2)c([N+](=O)[O-])c1`, the Potency was 70.8 µM (active). `CCOC(=O)C1CCCN(S(=O)(=O)c2ccc(-n3cnnn3)c(C)c2)C1` (configuration not stated) gave a largest response in the series, negative = inhibition of 13.1%. Work on `Cc1nnc(SCC(N)=O)n1CC1CCCO1` (configuration not stated) yielded a largest response in the series, negative = inhibition of 13.7%. In the case of `CCOC(=O)C1=C(CN2CCc3ccccc32)NC(=O)NC1c1cccc([N+](=O)[O-])c1` (configuration not stated), the largest response in the series, negative = inhibition is reported as 3.8%. In the case of `c1ccc(COc2nsnc2N2CCOCC2)cc1`, the Potency is reported as 28.2 µM (active). In the case of `COC(=O)C(CC(C)C)NS(=O)(=O)c1cc(Br)ccc1Br` (configuration not stated), the largest response in the series, negative = inhibition is reported as 6.49%. `CCOC(=O)c1cc(Sc2ccccc2N)cc(C(=O)OCC)n1` showed a largest response in the series, negative = inhibition of 2.06%. `CCCCN1C(=O)C(C)=C(C)C1OCCc1ccc(OC)c(OC)c1` (configuration not stated) showed a largest response in the series, negative = inhibition of 14%. For `O=C(/C=C/c1cccc([N+](=O)[O-])c1)N1CCN(Cc2ccccc2)CC1`, the largest response in the series, negative = inhibition was 2.23%. `COC(=O)C1=C(C)N=C2SC(C)C(=O)N2C1/C=C/c1ccccc1` (configuration not stated) was tested, and the largest response in the series, negative = inhibition was 18.9%. For `O=c1/c(=C/c2ccc(CNS(=O)(=O)c3ccccc3)o2)sc2n1CCN=2`, the Potency was 50.1 µM (active). `COc1ccc(-c2onc3ccc(C(C)=O)cc23)cc1` was tested, and the largest response in the series, negative = inhibition was 15.7%.
